Each structure is given as a SMILES string. Compounds without any hit were thinned out: in the full panel of roughly 83,000, 20% have a hit.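 Step 1: grow cells in 96-well plates. Step 2: add test compound at a single concentration. Step 3: incubate 48 h. Step 4: record percent growth.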 Values without a mark were called inactive. Active and inactive are the calls of the source. How the source made its calls: active means growth percent below 10; inactive means the rest.

Some test systems named below: SK-MEL-2 melanoma; EKVX NSCLC; SN12C renal; TK-10 renal; ACHN renal; CAKI-1 renal; MOLT-4 leukemia; SR leukemia; RPMI-8226 leukemia; OVCAR-8 ovarian; OVCAR-5 ovarian; SK-OV-3 ovarian; OVCAR-3 ovarian; HS 578T breast; NCI/ADR-RES ovarian; OVCAR-4 ovarian; IGROV1 ovarian; CCRF-CEM leukemia; A498 renal.
Holding throughout (experiment): NCI-60 one-dose screen, 48 h (100 = growth as untreated, 0 = no growth, -100 = all killed)
Settings in all cases: 10 µM

Take `CC(=O)OC1CC2C(C)(C)CCC[C@]2(C)C2=C1C(O)=C(C(C)C)C(=O)C2=O` (stereo partly specified): the growth with SK-MEL-2 melanoma was -2.83% (active); in the assay on EKVX NSCLC, -15.7% (active); in the assay on SN12C renal, 3.28% (active); with TK-10 renal, 22.5%; in the assay on ACHN renal it was -95.3% (active); in the assay on CAKI-1 renal, -5.22% (active). The growth with MOLT-4 leukemia was 17.4%; with SR leukemia, 2.66% (active); with RPMI-8226 leukemia, 4.43% (active); with OVCAR-8 ovarian it was 13.4%; in the assay with OVCAR-5 ovarian it was -39.3% (active); in the assay on SK-OV-3 ovarian, 19.3%. In addition, the growth is -54% (active) with OVCAR-3 ovarian, 28.9% in the assay on HS 578T breast and 3.62% (active) with NCI/ADR-RES ovarian.
Consider `Nc1nc(-c2cccnc2)nc2c1sc(=S)n2-c1ccccc1`, for which the growth in the assay with SK-MEL-2 melanoma was 101%; in the assay on EKVX NSCLC, 101%; with SN12C renal it was 98.6%; in the assay on TK-10 renal, 93.5%; with ACHN renal, 107%; with CAKI-1 renal, 98.7%. Also, the growth is 96.9% with MOLT-4 leukemia; 113% in the assay on SR leukemia; 101% with OVCAR-8 ovarian; 125% with OVCAR-5 ovarian; 128% in the assay with OVCAR-4 ovarian; 103% in the assay on SK-OV-3 ovarian. Further, the growth in the assay on IGROV1 ovarian is 98.1%; in the assay on OVCAR-3 ovarian, 114%; in the assay with HS 578T breast it was 91.4%; in the assay with NCI/ADR-RES ovarian, 93.1%.
For the compound `CCOc1ccccc1/C=N\N=C(\N)N/N=C/c1ccccc1OCC`, the growth in the assay on SK-MEL-2 melanoma is 14.9%; in the assay on EKVX NSCLC, 64.8%; in the assay on SN12C renal, 45.2%; in the assay on TK-10 renal, 67.8%; with ACHN renal it was 44.8%; in the assay with CAKI-1 renal, 37.2%. In addition, the growth was 16.9% in the assay on CCRF-CEM leukemia; 26.5% in the assay on MOLT-4 leukemia; 27.1% with RPMI-8226 leukemia; 39.1% in the assay with OVCAR-8 ovarian; 93.4% in the assay on OVCAR-5 ovarian; 71.8% in the assay on OVCAR-4 ovarian. Also, the growth in the assay on SK-OV-3 ovarian is 10.3%; in the assay with OVCAR-3 ovarian, 7.41% (active); in the assay with NCI/ADR-RES ovarian it was 3.57% (active).
Take `O=c1c(Br)ccc(Br)cc1Br`: the growth is -73.3% (active) in the assay on SK-MEL-2 melanoma; 99.1% in the assay with EKVX NSCLC; 4.44% (active) with SN12C renal; -44.5% (active) with TK-10 renal; -79.1% (active) with ACHN renal; -81.3% (active) in the assay on CAKI-1 renal. In addition, the growth was -41.4% (active) in the assay with CCRF-CEM leukemia; -36.8% (active) in the assay with MOLT-4 leukemia; -51.2% (active) in the assay on RPMI-8226 leukemia; 4.49% (active) in the assay on OVCAR-5 ovarian; -92.8% (active) in the assay on OVCAR-4 ovarian; 112% in the assay on SK-OV-3 ovarian. Also, the growth with OVCAR-3 ovarian is -94.8% (active); in the assay with HS 578T breast, 43.4%; in the assay on NCI/ADR-RES ovarian, -15.3% (active).
On to `CCn1cc(C(=O)O)c(=O)c2cc(F)c(N3CCNCC3)cc21`, for which the growth with SK-MEL-2 melanoma was 113%; with EKVX NSCLC, 102%; in the assay with SN12C renal, 106%; with TK-10 renal, 116%; with ACHN renal it was 95.5%; with CAKI-1 renal, 96.5%. In addition, the growth with A498 renal was 117%; in the assay on CCRF-CEM leukemia, 102%; in the assay on MOLT-4 leukemia, 93.5%; with SR leukemia, 100%; in the assay with RPMI-8226 leukemia, 104%; in the assay on OVCAR-8 ovarian it was 97%. For the same compound, the growth in the assay with OVCAR-4 ovarian was 111%; in the assay on SK-OV-3 ovarian, 113%; with OVCAR-3 ovarian it was 114%; in the assay on HS 578T breast, 111%; in the assay on NCI/ADR-RES ovarian, 110%.
For `CNC(=O)c1cn(C2CC2)c2cc(N3CCN(C(=O)c4cc(OC)c(OC)c(OC)c4)CC3)c(F)cc2c1=O`, the growth with SK-MEL-2 melanoma was 94.8%; in the assay with EKVX NSCLC, 91.2%; with SN12C renal, 101%; with TK-10 renal it was 92.1%; in the assay with ACHN renal, 99.4%; in the assay on CAKI-1 renal it was 90.9%. Further, the growth in the assay with A498 renal was 88.4%; in the assay with MOLT-4 leukemia, 99.7%; in the assay on SR leukemia it was 92.2%; with RPMI-8226 leukemia, 97.6%; in the assay with OVCAR-8 ovarian it was 100%; with OVCAR-5 ovarian it was 96%. In addition, the growth in the assay on OVCAR-4 ovarian is 98.6%; in the assay with SK-OV-3 ovarian it was 103%; in the assay with IGROV1 ovarian, 102%; with OVCAR-3 ovarian, 106%; in the assay with HS 578T breast it was 101%; in the assay with NCI/ADR-RES ovarian, 96.7%.
As for `Cc1ccc(C)c(COc2cc(NC(=O)c3ccc4c(c3)OCO4)ccc2N(C)S(C)(=O)=O)c1`, the growth in the assay with SK-MEL-2 melanoma was 37.6%; with EKVX NSCLC it was 29.6%; in the assay on SN12C renal, 27.2%; in the assay on TK-10 renal, 54.1%; in the assay on ACHN renal, 29.3%; in the assay on CAKI-1 renal, 15.6%. The growth was -11.3% (active) in the assay on A498 renal; 7.75% (active) in the assay on MOLT-4 leukemia; 13.2% in the assay with SR leukemia; 24.9% in the assay with RPMI-8226 leukemia; 24.9% in the assay on OVCAR-8 ovarian; 30.7% in the assay with OVCAR-5 ovarian. Besides, the growth in the assay with OVCAR-4 ovarian was 29.7%; with SK-OV-3 ovarian, -21% (active); with OVCAR-3 ovarian, -20.6% (active); in the assay on HS 578T breast, -32.9% (active); in the assay on NCI/ADR-RES ovarian, -5.26% (active).
Take `Cc1cc(Br)nnc1Br`: the growth in the assay with SK-MEL-2 melanoma was 123%; in the assay on EKVX NSCLC, 114%; in the assay with SN12C renal, 109%; in the assay with TK-10 renal, 124%; in the assay on ACHN renal it was 108%; in the assay on CAKI-1 renal it was 101%. In addition, the growth in the assay with CCRF-CEM leukemia was 97.8%; with MOLT-4 leukemia it was 93.4%; in the assay with RPMI-8226 leukemia, 122%; in the assay on OVCAR-8 ovarian it was 115%; in the assay with OVCAR-5 ovarian, 105%; with OVCAR-4 ovarian it was 113%. The growth is 101% with SK-OV-3 ovarian, 112% in the assay with OVCAR-3 ovarian, 110% in the assay with HS 578T breast and 120% in the assay on NCI/ADR-RES ovarian.
On to `COc1ccc2c(c1)C(CC(=O)NN)CCC2` (stereo unspecified), for which the growth in the assay with SK-MEL-2 melanoma was 108%; in the assay with EKVX NSCLC, 109%; in the assay with SN12C renal, 104%; with TK-10 renal it was 98.7%; with ACHN renal it was 99.6%; with CAKI-1 renal, 91.2%. In addition, the growth in the assay with A498 renal was 93.2%; in the assay with CCRF-CEM leukemia, 100%; in the assay with MOLT-4 leukemia, 86.8%; in the assay with RPMI-8226 leukemia, 113%; in the assay with OVCAR-8 ovarian, 99.1%; in the assay with OVCAR-5 ovarian, 100%. Also, the growth was 110% in the assay on OVCAR-4 ovarian; 115% in the assay with SK-OV-3 ovarian; 112% in the assay on OVCAR-3 ovarian; 102% in the assay with HS 578T breast; 108% in the assay on NCI/ADR-RES ovarian.
